From PubChem BioAssay AID2314 (National Center for Advancing Translational Sciences (NCATS), 2010)
In all, about 300,000 compounds went through this assay and about 37,000 (12%) were called active. What follows is part of a selection rich in actives, with near analogues and random picks from the rest. A number with no mark means an inactive call. Rule as the data show it: active = max response mostly above about 13% (no sharp cut-off); inactive = mostly below about 14%.

test: Cycloheximide Counterscreen for Small Molecule Inhibitors of Shiga Toxin; conditions: cell reporter, cycloheximide protein synthesis inhibition counterscreen; stronger effect = higher value; also: read at 38.3 µM for the half of the compounds with a filed dose; 0% is about no effect

Structure (SMILES) | max response
CC(=O)c1ccc(N2CCN(C(=O)CCc3ccccc3)CC2)cc1 | 3.1%
Nc1nonc1-c1noc(-c2ccc(Br)o2)n1 | 1.8%
O=C(c1ccco1)N1CCN(C(=O)c2ccc(COc3ccc(F)cc3)o2)CC1 | -1.31%
OCCN(Cc1ccccc1)Cc1ccc(Cl)cc1 | -2.21%
O=C(Nn1cnc2ccccc2c1=O)c1ccc(F)cc1Cl | 22.9% (active)
CSc1nccc(NC(=O)c2ccc(C(C)(C)C)cc2)n1 | 38.6% (active)
Clc1ccc(C[n+]2cc(-c3ccc(Cl)cc3)n3c2CCC3)cc1 | 1.82%
Cc1ccn2cc(-c3nonc3C)cc2c1 | 11.7% (active)
COCCn1c(SCC(=O)Nc2ccccc2F)nc2c(c1=O)SCC2 | 8.88%
c1coc(CNc2ncnc3ccccc23)c1 | -1.39%
CCc1nc2cccnc2n1-c1ccc(C(=O)O)cc1 | -1.63%
CN1C(=O)/C(=N/OC(=O)c2ccccc2Br)c2ccccc21 | 3.18%
O=C(CCl)NNc1nc(-c2ccccc2)c2cc(Cl)ccc2n1 | -5.34%
O=S(=O)(/N=C(/Nc1ccccn1)c1ccccc1)c1ccc(Cl)cc1 | 15.2% (active)
CCCOc1ccc(Cc2c(O)nc(SC)[nH]c2=O)cc1C | 1.31%
CCC(C)N1C(=O)S/C(=C/c2ccc(Sc3nc4ccccc4[nH]3)o2)C1=O (centres undefined) | 8.57%
CC(=O)Nc1ccc(S(=O)(=O)Oc2ccc(Br)cc2C(=S)N2CCOCC2)cc1 | -3.27%
CCOc1ccc(CCNC(=O)C(CC)n2nc(C)n3c(cc4sccc43)c2=O)cc1OCC (centres undefined) | -1.8%
CCOC(=O)C1CCCN(S(=O)(=O)c2ccc(-n3cnnn3)c(C)c2)C1 (centres undefined) | -3.27%
Cc1ccc(S(=O)(=O)c2c[nH]c3ccc(C)cc3c2=O)cc1 | -2.63%
Cc1ccc(OC(=O)c2cc3ccccc3o2)cc1 | 13.6%
CN(C)c1nc(N)nc(CSc2nnnn2-c2cccc3ccccc23)n1 | -1%
Cc1nn(C)cc1S(=O)(=O)N1CCN(c2ccc(F)cc2)CC1 | 11.1%
CC/C(=N\NC(=O)c1ccccc1Cl)c1ccc(Br)s1 | -0.594%

Structure (SMILES) | max response
O=C(NC1CCCCCCC1)c1cccs1 | 34% (active)
COc1cccc(CNS(=O)(=O)c2ccc3c(c2)N(C(C)=O)CCS3)c1 | 3.83%
COc1cccc(NC(=O)CCNS(=O)(=O)c2ccc3c(c2)oc(=O)n3C)c1 | 0.768%
Cc1ccc(S(=O)(=O)/N=S(\C)C(C)C)cc1 (centres undefined) | -5.61%
COc1ccc(NC(=O)Cn2c(-c3ccc(OC)cc3)cn(-c3ccc(C)cc3)c2=O)cc1 | 27.2% (active)
COc1ccc(NC(=O)N2CCC3(CC2)OCCO3)c(OC)c1 | 0.567%
COc1ccc(C(=O)Nc2ccnn2C2CCN(Cc3ccncc3)CC2)cc1 | 7.85%
COc1ccc(N(C(=O)CNC(=O)c2ccco2)C(C(=O)NCC2CCCO2)c2ccccc2)cc1Cl (centres undefined) | -3.36%
CO/N=C/c1cn(-c2ccc(Cl)cc2)nn1 | 24.4% (active)
COc1cccc(-n2nc(C(=O)N3CCN(Cc4ccccc4)CC3)c3ccccc3c2=O)c1 | 1.57%
CCOc1ccc(OCC(=O)Nc2c3c(nn2C(C)(C)C)CS(=O)(=O)C3)cc1 | 0.307%
CN(c1ccccc1)S(=O)(=O)c1ccc(C(=O)NCCc2ccccc2)cc1 | 11.2%
COc1ccc(-c2cc(C(=O)NCCCn3ccnc3)no2)cc1 | 19.9% (active)
O=C(O)CN1CCN(C(c2ccccc2)c2ccccc2)CC1 | -0.558%
CCN(CC)C(=O)CC1(c2ccccc2OC)CCOC(C(C)C)C1 (centres undefined) | -2.61%
Cc1cccc(NC(=O)CSCC(=O)Nc2nnc(C3CC3)s2)c1 | 6.4%
COc1cc(C(=S)N2CCOCC2)cc(OC)c1OC(=O)c1ccc([N+](=O)[O-])cc1[N+](=O)[O-] | 3.8%
Cc1cccc(N2CCN(C(C)C(=O)N3CCc4ccccc43)CC2)c1C (centres undefined) | -5.33%
Cc1cccc(N2C(=O)NC(=O)/C(=C\c3cnn(-c4ccccc4)c3)C2=O)c1 | 25.1% (active)
O=C(c1ccccc1)N1CCC(CC2CC(c3ccc(Cl)cc3)=NO2)(C(=O)NCC2CCCCC2)CC1 (centres undefined) | -1.39%
CN(C(=O)Nc1ccc(Cl)cc1)n1cnc2ccccc2c1=O | 3.38%
COC(=O)C1CCCCN1C(=O)c1ccc(OC2CCN(C(C)=O)CC2)c(OC)c1 (centres undefined) | -4.09%
Cc1cccc(N(C(=O)c2sc(C)nc2C)C(C(=O)NCC2CCCO2)c2ccccc2)c1 (centres undefined) | -2.65%
COc1ccccc1-n1c(=S)[nH]c2c(sc(=S)n2-c2ccc(C)cc2C)c1=O | 5.32%

Structure (SMILES) | max response
COc1ccc(N2CCN(C(=O)CN3C(=O)COc4ccccc43)CC2)cc1 | -4.68%
COc1ccccc1-c1cnn2c(N3CCOCC3)cc(C)nc12 | 52% (active)
COc1cc(C2/C(=C(\O)c3ccc4c(c3)CC(C)O4)C(=O)C(=O)N2c2nnc(C)s2)cc(OC)c1OC (centres undefined) | -1.71%
O=C(CN1CCN(c2ccc(F)cc2)CC1)Nc1ccccc1 | -1.97%
O=C(Nc1nnc(S(=O)(=O)N2CCOCC2)s1)c1cccc(Br)c1 | 7.79%
Cc1noc(C)c1S(=O)(=O)Nc1ccc(C(=O)N2CCN(c3ccc(F)cc3)CC2)cc1 | 11.8%
COc1ccc(-n2ncc3c2CC(C)(C)CC3NC(=O)CCc2c(C)noc2C)cc1 (centres undefined) | 1.45%
COc1cccc(NC(=O)NCc2ccc(F)cc2)c1 | 10.4% (active)
CCn1c(SCC(=O)Nc2nccs2)nnc1-c1ccco1 | -4.57%
COc1ccc2ccccc2c1/C=N/NC(=O)c1cc(C)[nH]n1 | -1.72%
O=C(Nc1ccc(Cl)cn1)c1cnn2cccnc12 | 58.9% (active)
CCOc1cccc(/C=N/N2C(=O)CSC2=S)c1O | 13.3% (active)
CCN(C(=O)COC(=O)c1ccc(COc2ccc3c(C)cc(=O)oc3c2)cc1)C1CCS(=O)(=O)C1 (centres undefined) | 21.1% (active)
O=C(Cc1c[nH]c2ccccc12)N/N=C/c1cccc(F)c1 | 11.5%
CCCCCNC(=O)Cc1ccc(OC)cc1 | -1.71%
O=C(NCCc1ccc(Cl)cc1)c1cccc(N2CCCC2=O)c1 | 21.3% (active)
O=C(O)CCN=C1CCc2ccccc2N1 | -2.89%
Cc1cc(=O)[nH]c(Nc2cccc(Br)c2)n1 | -1.7%
COc1cc(CNCCN(C)C)ccc1OCc1c(F)cccc1Cl | -2.65%
O=C(CCCCCn1c(=S)[nH]c2cc3c(cc2c1=O)OCO3)N1CCN(c2ccc(F)cc2)CC1 | 10.7%
CCn1c(SCC(=O)NNC(=O)c2ccc(OC)cc2)nnc1C(C)C | -1.89%
COc1ccccc1CN(C)C(=O)c1cc2ccccc2o1 | 7.81%
Cc1ccsc1C1C(C#N)=C(N)OC2=C1C(=O)CC(C)C2 (centres undefined) | -3.34%
Cc1ccc(N(C)C(=O)Oc2cccc3ccc(C)nc23)cc1 | -4.01%

Structure (SMILES) | max response
CC(C)C(=O)Nc1c2c(nn1-c1ccccc1)CSC2 | -1.75%
COc1ccc(C(=O)CC(=O)c2ccc(C)cc2)c(O)c1 | 20% (active)
O=[N+]([O-])c1ccc2c(c1)C(O)n1nc(-c3ccccc3)nc1S2 (centres undefined) | -1.52%
Cc1cc(CO)nn1-c1ccc([N+](=O)[O-])cc1 | -1.2%
Cc1ccc(SCCC(=O)NCc2ccccn2)cc1 | -2.86%
CC(OC(=O)c1ccccc1OCc1ccc(Cl)cc1)C(N)=O (centres undefined) | 2.27%
Cc1ccc(C)c(N2C(=O)CS/C2=N\NC(=O)c2ccccc2Cl)c1 | -3.78%
COc1cccc(NC(=O)CSc2nnc(Cc3ccc(OC)c(OC)c3)o2)c1 | -3.54%
CSc1ccccc1OCc1cc(C(=O)N(C)CCc2c(C)n[nH]c2C)no1 | 15.1%
O=C(Oc1cccc(N2C(=O)C3C4c5ccccc5C(c5ccccc54)C3C2=O)c1)c1ccco1 (centres undefined) | -4.24%
Cc1ccc(Cn2ncc3c4sc(C)cc4n(C)c3c2=O)c(C)c1 | 5.87%
O=C(/C=C/c1ccccc1)N/C(=C/c1ccccc1)C(=O)Nc1ccccc1O | 8.16%
CC1(C)Cc2ccccc2/C(=C/C(=O)c2ccccc2)N1 | 4.21%
CC1CCCN(c2ccc(C(=O)NCCc3ccccc3)cn2)C1 (centres undefined) | 66.7% (active)
C/C(=N\NC(=O)Cc1ccc(Br)cc1)c1cccnc1 | 1.49%
O=C(CCC1CCCC1)N=C1SC2CS(=O)(=O)CC2N1Cc1ccccc1 (centres undefined) | 0.661%
O=C(NCCc1c[nH]c2ccccc12)c1cc2ccccc2oc1=O | 52.8% (active)
CCOc1ccc(S(=O)(=O)N2CCC(C(=O)NCc3ccccn3)CC2)cc1Cl | -1.51%
CC1CCN(C(=S)NC2CC3CCC2C3)CC1 (centres undefined) | -2.5%
Cc1ccc(-c2ccnc3[nH]n(-c4ccccc4)c(=O)c23)cc1 | 4.53%
COC(=O)c1nn(-c2cccc(Cl)c2)ccc1=O | 4.96%
COc1ccc(NC(=O)c2sc3nc(C)nc(N4CCN(c5ccccn5)CC4)c3c2C)c(OC)c1 | -5.96%
